{
  "source": "PubChem BioAssay AID488933",
  "about": "(Broad Institute, 2010)",
  "note": "Measured potencies and affinities stand elsewhere. The source made the active and inactive calls.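 How the source made its calls: active means compounds lowering the cell viability signal, with fitted half-maximal dose at most ten times the top valid dose; inconclusive means flat partial drop of 30 to 70 percent, or poor fit; inactive means flat near zero, weak potency, or rising signal.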",
  "data": [
    {"test": "mammalian cell toxicity, NIH-3T3 fibroblasts, dose response, cytotoxicity control for reversing antifungal drug resistance, Alamar Blue, dry powder, set 3 (AID 488933)", "settings": "NIH-3T3 viability with fluconazole, 48 h; series mostly up to 26 µM", "values": [
      {"smiles": "Cc1ccnc(N2CCN(C(=O)c3ccc(Cl)cc3)CC2)c1", "outcome": "inactive"},
      {"smiles": "O=C(C1CCCCC1)N1CCN(c2ccccn2)CC1", "outcome": "inactive"},
      {"smiles": "Cc1ccc(C(=O)N2CCN(c3ccccn3)CC2)cc1", "outcome": "inactive"},
      {"smiles": "COCCC(=O)N1CCN(c2ccccn2)CC1", "outcome": "inactive"},
      {"smiles": "O=C(c1ccc(Cl)cc1)N1CCN(c2nc3ccccc3o2)CC1", "outcome": "inactive"},
      {"smiles": "Cc1cccc(N2CCN(C(=O)c3ccc(Cl)cc3)CC2)n1", "outcome": "inactive"}
    ]}
  ]
}
